Laboratory results from PubChem BioAssay (NCATS).
Inconclusive results are not listed. Unmarked numbers belong to inactive results. The source made the active and inactive calls. The call rests on the fitted dose curve; in most records, active means well fitted inhibition curve with a large enough effect; inconclusive means small, poorly fitted or top-dose-only effect; inactive means no such curve, though single readings can be large or run the other way.

target: Retinaldehyde dehydrogenase 3 (Homo sapiens) (UniProt P47895); assay: qHTS for Inhibitors of the Aldehyde Dehydrogenase Family (ALDH1A3) Primary screen (AID 2061315); details: ALDH inhibition qHTS; series mostly up to 56 µM;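 further: plate controls were DMSO vehicle for no effect and reference inhibitor for full effect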

SMILES	Potency
Cc1nc2c(-c3cnc(N)nc3)nc(N3CCOCC3)nc2n1C(C)C	inactive
CCc1cccc(CC)c1NC(=O)N1Cc2[nH]nc(NC(=O)c3ccc(N4CCN(C)CC4)cc3)c2C1	inactive
COc1cc2nccc(Oc3ccc(NC(=O)C4(C(=O)Nc5ccc(F)cc5)CC4)cc3)c2cc1OC	inactive
COc1ccc(-c2cc3nccn3c(Nc3ncccc3C(N)=O)n2)cc1OC	inactive
Cn1c2ccccc2c2c3c(c4c5ccccc5n(CCC#N)c4c21)CNC3=O	inactive

test system: not listed separately; assay: BET inhibitor-based combinations targeting novel dependencies in MECOM-rearranged (r) AML: SET-2 cell line (AID 2202231); details: SET-2 AML cells viability, CellTiter-Glo luminescence, 48 h; viability: active compounds read low, concentration not given here; further: nearly all actives have a fitted effect of over 35% in size; further: potency means the concentration at half of the fitted maximal effect;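 on viability: plate controls were DMSO treated cells for no effect and wells without cells for full effect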
Procedure, shortened: (§1)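 Viability of cells (500 per well) is scored by luminescent CellTiter-Glo at 48 hr post-dosing. Eleven-point titrations are normalized to DMSO and empty controls and reduced to AUC values.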

SMILES	viability	Potency
Clc1ccccc1CN1CCc2sccc2C1	111%	
Cc1c(-c2ccc(O)cc2)n(Cc2ccc(OCCN3CCCCCC3)cc2)c2ccc(O)cc12		23.5 µM (active)
Cc1cc2c(C(C)C)c(O)c(O)c(C=O)c2c(O)c1-c1c(C)cc2c(C(C)C)c(O)c(O)c(C=O)c2c1O		9.34 µM (active)
CCCOc1ccc2nc(NC(=O)OC)[nH]c2c1		0.525 µM (active)
CC(=O)N(O)CCCCCNC(=O)CCC(=O)N(O)CCCCCNC(=O)CCC(=O)N(O)CCCCCN		20.9 µM (active)
Cc1nc(N)sc1-c1ccnc(Nc2ccc(N3CCOCC3)cc2)n1		5.25 µM (active)
CCCOc1ccc(C(=O)OCCN(CC)CC)cc1N	101%	
Cc1coc2c1C(=O)C(=O)c1c-2ccc2c1CCCC2(C)C	97.6%	
COc1ncnc(NS(=O)(=O)c2ccc(N)cc2)c1OC	116%	

test system: not listed separately; assay: BET inhibitor-based combinations targeting novel dependencies in MECOM-rearranged (r) AML: OCI-AML3 cell line (AID 2202232); details: CellTiter-Glo luminescence, 48 h; Potency: OCI-AML3 viability; series mostly up to 46 µM; further: nearly all actives have a fitted effect of over 35% in size; further: potency means the concentration at half of the fitted maximal effect
Procedure, shortened: as §1

SMILES	Potency
Clc1ccccc1CN1CCc2sccc2C1	inactive
Cc1c(-c2ccc(O)cc2)n(Cc2ccc(OCCN3CCCCCC3)cc2)c2ccc(O)cc12	16.6 µM (active)
Cc1cc2c(C(C)C)c(O)c(O)c(C=O)c2c(O)c1-c1c(C)cc2c(C(C)C)c(O)c(O)c(C=O)c2c1O	9.34 µM (active)
CCCOc1ccc2nc(NC(=O)OC)[nH]c2c1	0.332 µM (active)
CC(=O)N(O)CCCCCNC(=O)CCC(=O)N(O)CCCCCNC(=O)CCC(=O)N(O)CCCCCN	11.8 µM (active)
Cc1nc(N)sc1-c1ccnc(Nc2ccc(N3CCOCC3)cc2)n1	11.8 µM (active)
CCCOc1ccc(C(=O)OCCN(CC)CC)cc1N	inactive
CC(C)[C@H](C(=O)Nc1ccc(C(=O)NO)cc1)c1ccccc1	0.742 µM (active)
COc1ncnc(NS(=O)(=O)c2ccc(N)cc2)c1OC	inactive

test system: not listed separately; assay: BET inhibitor-based combinations targeting novel dependencies in MECOM-rearranged (r) AML: MV-4-11 cell line (AID 2202233); details: MV-4-11 AML viability, CellTiter-Glo luminescence, 48 h; series mostly up to 46 µM; further: nearly all actives have a fitted effect of over 45% in size; further: potency means the concentration at half of the fitted maximal effect
Procedure, shortened: (§2)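 Using pin-tool transfer, drugs were added in 11 doses to cells (500/well), incubated 48 hr, and assessed with CellTiter-Glo. Z-AUC is a mean-centring transformation applied separately to each screened line.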

SMILES	Potency
Cc1cc2c(C(C)C)c(O)c(O)c(C=O)c2c(O)c1-c1c(C)cc2c(C(C)C)c(O)c(O)c(C=O)c2c1O	9.34 µM (active)
CCCOc1ccc2nc(NC(=O)OC)[nH]c2c1	0.372 µM (active)
CC(=O)N(O)CCCCCNC(=O)CCC(=O)N(O)CCCCCNC(=O)CCC(=O)N(O)CCCCCN	11.8 µM (active)
Cc1nc(N)sc1-c1ccnc(Nc2ccc(N3CCOCC3)cc2)n1	0.186 µM (active)
Cc1nc2c(-c3cnc(N)nc3)nc(N3CCOCC3)nc2n1C(C)C	0.296 µM (active)
CCc1cccc(CC)c1NC(=O)N1Cc2[nH]nc(NC(=O)c3ccc(N4CCN(C)CC4)cc3)c2C1	1.32 µM (active)
CCCOc1ccc(C(=O)OCCN(CC)CC)cc1N	inactive
COc1cc2nccc(Oc3ccc(NC(=O)C4(C(=O)Nc5ccc(F)cc5)CC4)cc3)c2cc1OC	0.0166 µM (active)
CC(C)[C@H](C(=O)Nc1ccc(C(=O)NO)cc1)c1ccccc1	0.372 µM (active)
COc1cc(N2CCC(O)CC2)ccc1Nc1cc(Nc2ccccc2S(=O)(=O)C(C)C)c2cc[nH]c2n1	18.6 µM (active)
COc1ccc(-c2cc3nccn3c(Nc3ncccc3C(N)=O)n2)cc1OC	0.372 µM (active)
COc1ncnc(NS(=O)(=O)c2ccc(N)cc2)c1OC	inactive

test system: not listed separately; assay: BET inhibitor-based combinations targeting novel dependencies in MECOM-rearranged (r) AML: HNT-34 cell line (AID 2202234); details: HNT-34 AML viability, CellTiter-Glo luminescence, 48 h; series mostly up to 46 µM; further: nearly all actives have a fitted effect of over 35% in size; further: potency means the concentration at half of the fitted maximal effect
Procedure, shortened: as §2

SMILES	Potency
Clc1ccccc1CN1CCc2sccc2C1	inactive
Cc1cc2c(C(C)C)c(O)c(O)c(C=O)c2c(O)c1-c1c(C)cc2c(C(C)C)c(O)c(O)c(C=O)c2c1O	9.34 µM (active)
CCCOc1ccc2nc(NC(=O)OC)[nH]c2c1	0.235 µM (active)
CC(=O)N(O)CCCCCNC(=O)CCC(=O)N(O)CCCCCNC(=O)CCC(=O)N(O)CCCCCN	9.34 µM (active)
C[C@H]1c2cccc(O)c2C(O)=C2C(=O)[C@]3(O)C(O)=C(C(N)=O)C(=O)[C@@H](N(C)C)[C@@H]3[C@@H](O)[C@@H]21	18.6 µM (active)
Cc1nc2c(-c3cnc(N)nc3)nc(N3CCOCC3)nc2n1C(C)C	0.525 µM (active)
CCc1cccc(CC)c1NC(=O)N1Cc2[nH]nc(NC(=O)c3ccc(N4CCN(C)CC4)cc3)c2C1	0.742 µM (active)
COc1cc2nccc(Oc3ccc(NC(=O)C4(C(=O)Nc5ccc(F)cc5)CC4)cc3)c2cc1OC	2.95 µM (active)
CC(C)[C@H](C(=O)Nc1ccc(C(=O)NO)cc1)c1ccccc1	0.833 µM (active)
COc1cc(N2CCC(O)CC2)ccc1Nc1cc(Nc2ccccc2S(=O)(=O)C(C)C)c2cc[nH]c2n1	18.6 µM (active)
Cn1c2ccccc2c2c3c(c4c5ccccc5n(CCC#N)c4c21)CNC3=O	3.32 µM (active)
Cc1coc2c1C(=O)C(=O)c1c-2ccc2c1CCCC2(C)C	18.6 µM (active)
